The full ranking holds about 1,500 compounds; the median of “Excess HSA synergy score (sum over dose matrix of excess over highest single agent)” is about 43, and the lowest 2% start at about -900. The sample as a whole holds a higher share of the lowest values than the screen did.
System: PEO-1
Test: Excess HSA synergy score (sum over dose matrix of excess over highest single agent) (score (summed % response)); higher = less synergy / more antagonism (negative = synergy)
Details: 72 h, read-out: viability/apoptosis luminescence (CellTiter-Glo or Caspase3-Glo / not stated per table)
[1] = matrix design: 6x6, 5-fold dilutions (primary screen)

| SMILES | Excess HSA synergy score [1] | Excess HSA synergy score (matrix design: 10x10, 9-step dilutions (confirmatory)) |
| --- | --- | --- |
| CN1CCN(c2cccc(Nc3nc4c(-c5ccc(S(C)(=O)=O)cc5)cccn4n3)c2)CC1 + CC[C@H](NC(=O)[C@H](C)NC)C(=O)N1C[C@@H](O)C[C@H]1Cc1c(-c2[nH]c3cc(F)ccc3c2C[C@@H]2C[C@H](O)CN2C(=O)[C@H](CC)NC(=O)[C@H](C)NC)[nH]c2cc(F)ccc12 [Birinapant] | -105 | – |
| CC(C)c1cc(C(=O)N2Cc3ccc(CN4CCN(C)CC4)cc3C2)c(O)cc1O [Onalespib] + CC[C@H](NC(=O)[C@H](C)NC)C(=O)N1C[C@@H](O)C[C@H]1Cc1c(-c2[nH]c3cc(F)ccc3c2C[C@@H]2C[C@H](O)CN2C(=O)[C@H](CC)NC(=O)[C@H](C)NC)[nH]c2cc(F)ccc12 [Birinapant] | 13.4 | – |
| Cc1c(-c2cccc3c(CCCOc4cccc5ccccc45)c(C(=O)O)n(Cc4cccnc4)c23)c(COc2ccc(N3CCN([S+](=O)([O-])N(C)C)CC3)cc2)nn1C + CC[C@H](NC(=O)[C@H](C)NC)C(=O)N1C[C@@H](O)C[C@H]1Cc1c(-c2[nH]c3cc(F)ccc3c2C[C@@H]2C[C@H](O)CN2C(=O)[C@H](CC)NC(=O)[C@H](C)NC)[nH]c2cc(F)ccc12 [Birinapant] | 51.7 | – |
| N#CC(c1ccnc(NCCc2cccnc2)n1)c1nc2ccccc2s1 (stereo unspecified) [JNK Inhibitor V] + CC[C@H](NC(=O)[C@H](C)NC)C(=O)N1C[C@@H](O)C[C@H]1Cc1c(-c2[nH]c3cc(F)ccc3c2C[C@@H]2C[C@H](O)CN2C(=O)[C@H](CC)NC(=O)[C@H](C)NC)[nH]c2cc(F)ccc12 [Birinapant] | -67.5 | – |
| Cc1ccc(C(=O)Nc2cccc(C(F)(F)F)c2)cc1Nc1nc(-c2cccnc2)nc2c1cnn2C + CC[C@H](NC(=O)[C@H](C)NC)C(=O)N1C[C@@H](O)C[C@H]1Cc1c(-c2[nH]c3cc(F)ccc3c2C[C@@H]2C[C@H](O)CN2C(=O)[C@H](CC)NC(=O)[C@H](C)NC)[nH]c2cc(F)ccc12 [Birinapant] | -71.3 | – |
| COc1cc2ncn(-c3cc(OCc4ccccc4S(C)(=O)=O)c(C#N)s3)c2cc1OC [IKK-3 Inhibitor IX] + CC[C@H](NC(=O)[C@H](C)NC)C(=O)N1C[C@@H](O)C[C@H]1Cc1c(-c2[nH]c3cc(F)ccc3c2C[C@@H]2C[C@H](O)CN2C(=O)[C@H](CC)NC(=O)[C@H](C)NC)[nH]c2cc(F)ccc12 [Birinapant] | 113 | – |
| Cn1cc(-c2ccc3nnc(C(F)(F)c4ccc5ncccc5c4)n3n2)cn1 + CC[C@H](NC(=O)[C@H](C)NC)C(=O)N1C[C@@H](O)C[C@H]1Cc1c(-c2[nH]c3cc(F)ccc3c2C[C@@H]2C[C@H](O)CN2C(=O)[C@H](CC)NC(=O)[C@H](C)NC)[nH]c2cc(F)ccc12 [Birinapant] | 40.5 | – |
| Cc1cnc(Nc2ccc(F)cc2Cl)nc1-c1c[nH]c(C(=O)N[C@H](CO)c2cccc(Cl)c2)c1 + CC[C@H](NC(=O)[C@H](C)NC)C(=O)N1C[C@@H](O)C[C@H]1Cc1c(-c2[nH]c3cc(F)ccc3c2C[C@@H]2C[C@H](O)CN2C(=O)[C@H](CC)NC(=O)[C@H](C)NC)[nH]c2cc(F)ccc12 [Birinapant] | 192 | – |
| COc1cc2ncn(-c3cc(OCc4ccccc4C(F)(F)F)c(C(N)=O)s3)c2cc1OC + CC[C@H](NC(=O)[C@H](C)NC)C(=O)N1C[C@@H](O)C[C@H]1Cc1c(-c2[nH]c3cc(F)ccc3c2C[C@@H]2C[C@H](O)CN2C(=O)[C@H](CC)NC(=O)[C@H](C)NC)[nH]c2cc(F)ccc12 [Birinapant] | -51.1 | – |
| Cc1ccccc1C(C(=O)NC1CCCCC1)N(C(=O)Cn1ccnc1C)c1cccc(F)c1 (stereo unspecified) + CC[C@H](NC(=O)[C@H](C)NC)C(=O)N1C[C@@H](O)C[C@H]1Cc1c(-c2[nH]c3cc(F)ccc3c2C[C@@H]2C[C@H](O)CN2C(=O)[C@H](CC)NC(=O)[C@H](C)NC)[nH]c2cc(F)ccc12 [Birinapant] | 12.3 | – |
| C[C@@H](O)[C@H](NC(=O)[C@@H]1CSSC[C@H](NC(=O)[C@H](N)Cc2ccccc2)C(=O)N[C@@H](Cc2ccc(O)cc2)C(=O)N[C@H](Cc2c[nH]c3ccccc23)C(=O)N[C@@H](CCCCN)C(=O)N1)C(N)=O + CC[C@H](NC(=O)[C@H](C)NC)C(=O)N1C[C@@H](O)C[C@H]1Cc1c(-c2[nH]c3cc(F)ccc3c2C[C@@H]2C[C@H](O)CN2C(=O)[C@H](CC)NC(=O)[C@H](C)NC)[nH]c2cc(F)ccc12 [Birinapant] | 120 | – |
| CC(C)(C(=O)NCC(F)(F)C(F)(F)F)C(=O)N[C@@H]1C(=O)Nc2ccccc2-c2ccccc21 + CC[C@H](NC(=O)[C@H](C)NC)C(=O)N1C[C@@H](O)C[C@H]1Cc1c(-c2[nH]c3cc(F)ccc3c2C[C@@H]2C[C@H](O)CN2C(=O)[C@H](CC)NC(=O)[C@H](C)NC)[nH]c2cc(F)ccc12 [Birinapant] | -141 | – |
| Cc1ccc(F)c(NC(=O)Nc2ccc(-c3cccc4[nH]nc(N)c34)cc2)c1 [Linifanib] + CC[C@H](NC(=O)[C@H](C)NC)C(=O)N1C[C@@H](O)C[C@H]1Cc1c(-c2[nH]c3cc(F)ccc3c2C[C@@H]2C[C@H](O)CN2C(=O)[C@H](CC)NC(=O)[C@H](C)NC)[nH]c2cc(F)ccc12 [Birinapant] | -40 | – |
| C[C@@H](Oc1cc(-n2cnc3ccc(CN4CCN(C)CC4)cc32)sc1C(N)=O)c1ccccc1C(F)(F)F + CC[C@H](NC(=O)[C@H](C)NC)C(=O)N1C[C@@H](O)C[C@H]1Cc1c(-c2[nH]c3cc(F)ccc3c2C[C@@H]2C[C@H](O)CN2C(=O)[C@H](CC)NC(=O)[C@H](C)NC)[nH]c2cc(F)ccc12 [Birinapant] | -274 | -1360 |
| COc1ccc(-c2coc3cc(O)cc(O)c3c2=O)cc1 [Biochanin A] + CC[C@H](NC(=O)[C@H](C)NC)C(=O)N1C[C@@H](O)C[C@H]1Cc1c(-c2[nH]c3cc(F)ccc3c2C[C@@H]2C[C@H](O)CN2C(=O)[C@H](CC)NC(=O)[C@H](C)NC)[nH]c2cc(F)ccc12 [Birinapant] | 235 | – |

From the supplement of paper PMC7765376
